# Measured values: PubChem BioAssay AID1159506 (National Center for Advancing Translational Sciences (NCATS), 2015)
# Whole data set: some 59,000 sequences, median the read-out near -0.00055, cut for the lowest 2% near -2. This excerpt belongs to a sample that is enriched for the lowest values.
# Experiment: Identification of proteins required for the processing of the EWS-FLI1 nascent transcript;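 further: robust z of luciferase light less the median z of siRNAs with the same seed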
# Details: TC32 Ewing sarcoma NR0B1-luc vs CMV-luc (EWS-FLI1 target promoter against control promoter), 48 h; screened at 20 nM (by protocol)
# Outline: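 TC32 Ewing sarcoma cells carrying NR0B1-promoter or CMV-promoter luciferase reporters were reverse-transfected with single siRNAs at 20 nM, three per gene genome-wide. Luminescence was read after 48 h and normalized to non-targeting controls.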
row,Sequence,seed-corrected z-score
1,UAAAUGUACCGUUUAAACC against LOC647481,0.567
2,AAAGCGUAGAAAAUAUCCC against DNAH5,-0.0906
3,AAACAGAAGAGGGAGUGGG against LINC01567,-2.3
4,UUCUUUUCCAGGUACGUGA against CCDC105,-0.394
5,UCUAGGCUCAGCAAUGACU against CD19,0.138
6,AAUGGGUCUACCUUGUUGG against PSMC5,-1.78
7,UAAGCGAAUAGGAUGCGCU against YWHAEP5,-1.53
8,UCAUUGACAUUGGUCACGG against CYP27C1,-0.22
9,UUGAUAUCCAGCACAUUGC against CORO2B,1.69
10,UGUUGCAUUCUUGUCAUCC against CRAMP1,-0.303
11,AUAGUAACGAUCAACUCCA against NDUFA1,0.512
12,AAUAGUACCACCAAAGCAC against ELOVL2,-0.0356
13,AGCCUUAGACGUGCAGUUG against RPL36AP31,-2.33
14,UUCUUUAAGUCAAAGUUUC against FEZF2,-1.32
15,AAAGUUUCACUCUUUCUGG against TPT1P8,-0.645
16,UAGAGAGACAGGGUGCAGG against C1orf162,-2.87
17,UCUCGGUUCAUUUUCUUGA against HOXC10,0.936
18,AUGUGGGUAAAAACUUGCU against NGRN,-2.09
19,UAUGUAGCAAAUCACAGUA against TMEM39A,0.421
20,UUCUUAUAUGUAGUACGGG against ZNF506,-0.657
21,UAUAUCAUUAAGCAAUGCC against SF3B1,-3.22
22,AAAGGUCAAUUCUUGAUGG against OR2L8,1.81

row,Sequence,seed-corrected z-score
1,UUCCCGUUCAUUUUGCAAC against ASZ1,-0.283
2,UGAUCUGCUAGGCAAGAGG against FASTKD1,-0.665
3,UACUGAAGUAGUUAGGAUC against INO80C,1.43
4,UGUUAUAGAAUGACGCACC against DNAH11,-0.639
5,UUUACUGGGAUAGUUAAUC against C2CD4A,1.08
6,UAGAUGUCUGGAGCCCAUC against LYPD6,-0.74
7,UGCACAUCCUUGUCUAUGC against SGSM2,0.184
8,UCCGUUUCCACAUAUCUAC against SUPT20H,-0.175
9,UUACACUCAAGAAGAUUUC against GPR141,-0.389
10,AUAGAGCUUAUAGAAGCGG against USP11,0.792
11,UCCCAUUCCACUGCUACUG against RBMX,-2.45
12,UAAUCUUCAUACGCAGUGC against HNRNPR,0.713
13,AUAGUUCCCUCGAUGAGGC against CCS,0.322
14,UUCGAUCAAAAUACAAGGC against GLDN,-0.856
15,AUAGCUGUGAGACAUCAGG against PRCD,-2.08
16,UUUGCGAUGUUCCUCUUCC against GOLIM4,0.684
17,UAUCGUGAAACAGACUUCC against SND1,0.0523
18,UACAUUGUAGCAGAUGUUG against ACSS2,-0.36
19,UUCCGACUCGCUGAAGUGC against RPS6KA4,0.407
20,AUAGGGAUCUGAAAGUCCG against SYT4,0.582
21,UAUGCUCAAAUACCUUUGC against CAT,0.148
22,UGGAUUGUCAACACCAAUG against CCT2,-0.17

row,Sequence,seed-corrected z-score
1,CUUCAUAGUGGUGUCCACG against MUC3B,-0.292
2,UCUGGUUCAGCAUGAGCUG against SYT8,-2.2
3,UUGCGUUCCACAUGUUGAC against PRDM7,-9.3
4,UCCAUAAUCUGUUUCGCUG against INTS4,-1.43
5,AACAUAACAGUUGAAGUGA against TMEM244,-0.604
6,UUAUCUGGAAUGAACAAUG against PHF3,-0.486
7,UAGAUUCUCGUGCACAGCC against KIFC3,0.0224
8,UCCUAUAGCAGAAUAUUCC against PVRL3,-0.846
9,UUUGGGCCUGCUGAAAUUG against RNF148,0.493
10,UCAUAGGACCAGUCAAUGC against CPA2,0.13
11,UUCCUGCUUGCCUCUAUGG against USP17L9P,-0.281
12,AUAUAGGAUCUUAUUGUGC against B4GAT1,-0.205
13,UAUGUGACGAGGGUCAUGC against THBS1,-2.07
14,UAUAUGUCUCGCAUUUGCC against TRE17,-1.17
15,UUCGGUUCAAGUUUAGCAG against TM9SF2,-0.205
16,AGGGUAGAAAGAGUCGUCC against ANKRD33B,-2.3
17,UAAUUUCAAGCCGAUCUUC against EIF3H,-1.14
18,UGCAUCUUCUCUUAUGUGC against C16orf90,-1.02
19,UAAGUAGGCACAACACUCA against DEXI,0.701
20,UAUGCGCAGAUGUUACUCG against PAICS,0.0926
21,ACUGUUGUCACUGCGGUGG against GPR20,-0.419
22,UGUCGUACCAGUCGGACCA against TAC1,-2.02

row,Sequence,seed-corrected z-score
1,ACUGCUUACACUCACAUGG against ZNF490,-4.22
2,UAAACCUCCACCUAAGAGC against ELP4,0.275
3,UUUUGUGCAUAGACCAUAG against DHRS12,-0.542
4,AAUGUGAUCAAAAAUAGCC against NAT2,0.2
5,ACUAGAACAAUCUGCAUCC against ZBTB1,0.122
6,UUCUAUCAAAUAUCCUUUG against LOC400940,-0.132
7,UAAAGUAAAGAUGUCUUCC against NPIPA1,0.0914
8,AAUCGUACACUCUCCGUAG against CHST2,-1.01
9,UUAUGUAUCAUACAAAAGU against YPEL4,1.55
10,UGAUUAGUCACCAAAGUCC against ATF7IP,-1.24
11,UACUGUUCCACUAGCUUCG against SF3A1,-1.91
12,UUAUUAUGUAUGCAUCUGG against LINC00632,-0.334
13,AAGGCUCCAAUGAUAAGUG against NRG4,-0.154
14,UUUCAAUUUAGUUUGAUGA against LOC728147,0.0773
15,UGAUGUCCAACACCAGUCC against ADCY3,1.37
16,AUCCGCAUCAGUAACAUUG against CASQ1,-0.835
17,UGCAUGACAAACAAAUUCC against GATAD1,0.136
18,UAAAAUACCCACGUGGUUC against TMEM150A,0.686
19,UCCCAGUUGUGGAUGAUCC against PLEKHM1,-0.204
20,AUACCGAUCAUAGCACAUC against OR2A12,0.195
21,AAAGCGAAGAGGUCUAGGC against PASK,0.632
22,UCAGCUCCAACUGAAGGUC against ID1,0.724

row,Sequence,seed-corrected z-score
1,UUGUGGUAGAUGGGACUGG against DOK3,-3.05
2,UCAGGGCACAGCUAUAAGG against CPAMD8,0.0569
3,UUUCAUCUCACCUUUAUUG against RPL23P5,-2.17
4,UUGAACUCAGCGAUCAUCU against TNNC2,-0.279
5,UAACGAAUAAUUUCUGCUC against HPGDS,-0.285
6,UUCCAGCCCAUGAGAACCC against DKK2,0.436
7,UGCAGUAAACAUUUCGUUG against ADAMTS9,-0.75
8,UUGAGUGAGAAGAUCAGUG against PAH,-0.365
9,UUGACUGUCACUGAGGUAG against SDK2,-0.0428
10,UCUAGGAAAAGGACUCGGC against IKZF2,0.168
11,AUAGGGUUUUACAUGAGGC against MYLK,-0.272
12,UUGGGUGUCAGGAUCUCGU against MYH14,-2.4
13,UAACGGAUGGUGUGGUUUC against BCOR,-0.0753
14,UUGCUUAUGAGCUUGAUGG against MAST1,-2.39
15,UAAGUCAGGAUAUUCGCUC against CRELD2,-1.22
16,AGAUGUUCCACACUCUGCC against C1orf95,-3.59
17,AGAGUUUCCUGAGUCUUCU against TPD52L2,-2.41
18,AUAGGACUGACAGUGUUCA against STAC3,1.13
19,UGCUUAGCUUCUUUAACCC against PLIN2,0.638
20,UUCCAUGUAACCGUCGUUC against SHE,-0.285
21,UUCCAGACCAUGAGAUGCC against PIGO,-0.121
22,GUGUGCAUCAGAUGCUCUG against NUTM2F,1.15

row,Sequence,seed-corrected z-score
1,UACUGGUCCACGGAGAUUU against CSPG4,0.0797
2,UUUUUCUCGAUCUGCUUCC against CCDC64,-2.13
3,UUUGUGCUUAACUGGCUGG against RPL12,-2.56
4,AUGGAGGUAAUGACGAUCA against UPK3B,-2.86
5,UUUCGAUCUCUGUUAAGCC against C2orf40,0.448
6,UUUAAUGUAACUCCCACUU against DLGAP2,0.4
7,UUUGAUUUCAGCAUCUUCC against TSKS,-3.12
8,AGUGUAACAGACAUCAUGC against DLAT,-0.966
9,AAACUUCUUGGGUUUCUAC against ZBTB8OSP1,0.246
10,UUACGGAUCAUGUGGUCUU against SCNN1B,0.029
11,UUUAAGAUAGGCGACACUG against LMOD3,0.0486
12,AUAUGCUUCACCUCUUUAC against SNTB2,-2.92
13,UGAUGGUCAACUUGAUGCC against LCK,-4.01
14,UGAGAAUUAUGAUCACUGC against SLC7A1,-0.0797
15,UCCGUUCACAUUCAGGAUC against SLC6A16,-0.88
16,AUAGGCUUUAUCAAGAUCG against MPP5,0.288
17,UUAUUGGUUGUGACUUUCC against TSLP,0.686
18,UAGUAGCAUAGUUCAGUGG against OR51T1,0.179
19,AGUAUAACCAGUGGGAGGC against EWSR1,-5.73
20,UUCUGGAUGUGGUAGGGCC against ACSBG1,0.963
21,UGAGUCAUCCACGCAGUUC against PSCA,0.371
22,AUAGAUACCUAGGUCAACC against NEU3,0.24
